Sampled rows, rich in hits. Any-hit rate of the full collection: about 4.7%.
tim10-1 inh – inhibits growth of tim10-1 mutant yeast | 2.2% of 330,000 active | inhibition, % at 20 µM | AID 463190 | S. cerevisiae tim10-1 ts strain growth, BacTiter-Glo, 24 h;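 active means inhibition of at least 40%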;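 further: mutant grown at 25 °C; 0% = DMSO wells with yeast and 100% = wells holding no yeast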
tim23-1 inh – inhibits growth of tim23-1 mutant yeast; S. cerevisiae tim23-1 growth, BacTiter-Glo luminescence, 24 h; inhibition, % at 20 µM; 1.3% of 330,000 active; AID 463212;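 active means growth inhibition of the mutant yeast at or above 50%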;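 further: temperature-sensitive mutant grown at 25 °C; plate controls were DMSO-treated mutant yeast for no effect and medium wells lacking yeast for full effect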
TIM10 inh – inhibits growth of TIM10 yeast strain; S. cerevisiae TIM10 strain growth, BacTiter-Glo luminescence, 24 h; inhibition, % at 10 µM; 1.4% of 330,000 active; AID 463195;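 active means inhibition of 40% or more at the single tested concentration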;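 further: wild-type TIM10 isogenic control strain grown at permissive 25 °C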
SKKanGAS inh – blocks kanamycin growth of S. pyogenes SKKanGAS strain; BacTiter-Glo, 6 h; inhibition, % at 7.5 µM; 1.3% of 300,000 active;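 active means mean replicate score, as percent of positive control median, at least 50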;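 further: strain carries kanamycin resistance gene driven by streptokinase promoter and grows in 40 µg/ml kanamycin; loss of luminescence reflects streptokinase promoter inhibition or plain growth inhibition; 0% = median of DMSO wells and 100% = positive control at its reference dose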
Calb FLC – affects C. albicans growth with fluconazole; 0.57% of 300,000 active; C. albicans CaCi-2 (fluconazole-resistant clinical isolate) + fluconazole, Alamar Blue growth, 48 h; growth inhibition, % (test concentration not listed);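 active means growth inhibition above about 58% in most replicates, limit read from the data, passing the limit was not always enough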;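 further: all wells also contain fluconazole at 8 µg/ml as a sub-toxic cotreatment; 0% = median of DMSO wells and 100% = median of geldanamycin control wells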
PfHsp90 yeast 2 – reduces growth (ATP signal) of yeast expressing P. falciparum Hsp90; S. cerevisiae expressing PfHsp90, BacTiter-Glo ATP, 48 h; yeast lacking PDR1 and PDR3 efflux regulators; inhibition, % at 9.4 µM; 0.32% of 310,000 active; AID 504621;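 active means every replicate shows inhibition above about 80%, whatever the replicate mean, limit read from the data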;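 further: 0% = DMSO neutral controls and 100% = 20 µM radicicol positive controls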
tim10-1 conf – confirmation of tim10-1 mutant yeast growth inhibitors | shares compounds with tim10-1 inh | S. cerevisiae tim10-1 ts strain growth, BacTiter-Glo, 24 h | inhibition, % at 20 µM | 56% of 7,400 active;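 active means inhibition of yeast growth at or above a set limit in either of two repeat tests at 20 µM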;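 further: tim10-1 mutant grown at permissive 25 °C to find synthetic lethal compounds; 0% = DMSO yeast wells and 100% = medium wells without yeast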
TIM10 conf – confirmation of TIM10 yeast growth inhibitors. shares compounds with TIM10 inh. S. cerevisiae tim10 strain growth, BacTiter-Glo luminescence, 24 h. inhibition, % at 10 µM. 63% of 4,600 active. AID 463215;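 active means inhibition of yeast growth at or above a set limit in either of two replicates at 10 µM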;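 further: this counterscreen used the strain with wild-type TIM10; 0% = yeast with DMSO and 100% = medium wells lacking yeast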
tim23-1 confirm – confirmation of tim23-1 mutant yeast growth inhibitors; 83% of 4,400 active; inhibition, % at 20 µM; shares compounds with tim23-1 inh; S. cerevisiae tim23-1 growth, BacTiter-Glo luminescence, 24 h;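 active means inhibition above about 39% in either of two replicate wells at 20 µM, limit read from the data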;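 further: temperature-sensitive tim23-1 mutant grown at 25 °C; 0% = DMSO wells with yeast and 100% = medium wells without yeast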
Numbers without * were called inactive; nt = no result shown.

SMILES	tim10-1 inh	tim23-1 inh	TIM10 inh	SKKanGAS inh	Calb FLC	PfHsp90 yeast 2	tim10-1 conf	TIM10 conf	tim23-1 confirm
COc1ccc(C(=O)NNC2=Nc3cccc4cccc2c34)cc1	-26	-8	1	38	-13	-50	nt	nt	nt
COc1ccc(S(=O)(=O)CC(=O)c2cc3cccc(C)c3oc2=O)cc1	53*	65*	-4	11	4	8	-18	nt	57*
O=C(/C(=C/c1ccc(Cl)cc1)c1nc2ccccc2[nH]1)c1ccccc1	42*	51*	51*	32	0	98*	38*	35*	58*
O=[N+]([O-])C1C(c2ccccc2)=NOC1c1ccccc1O (stereo not drawn)	8	17	5	8	-11	-5	nt	nt	nt
Cc1cc(C)n(CC(=O)N2N=C(C(F)F)CC2(O)C(F)F)n1 (stereo not drawn)	5	8	-5	-5	-10	-5	nt	nt	nt
CCCCCC/C(=N/O)c1ccccn1	42*	60*	57*	94*	-5	-38	6	-8	52*
CCN(CC)CCCNC(=S)N1CCN(c2nc(-c3ccccc3)cs2)CC1	16	6	3	0	-7	-30	nt	nt	nt
Cc1nn2c(NCc3ccccn3)cc(C(C)(C)C)nc2c1-c1ccccc1	62*	58*	56*	97*	7	120*	37*	72*	62*
CCCCC(CC)CN=C(N)NC(N)=NCCCCCCN=C(N)NC(N)=NCC(CC)CCCC (stereo not drawn)	96*	88*	94*	nt	nt	110*	95*	96*	84*
O=C(O)c1cc(-c2c[nH]c3ccccc23)nc2cc3ccccc3cc12	17	34	15	16	2	nt	nt	nt	nt
COc1cccc(/C=N/NC(=O)NC23CC4CC(CC(C4)C2)C3)c1O	52*	52*	42*	97*	5	nt	17	39*	47*
Cc1ccc(-c2nnc(-c3ccccc3)c(-c3ccccc3)n2)cc1	33	21	26	1	2	3	nt	nt	nt
CC(=O)OCCCN1c2ccccc2Nc2nnc(-c3ccccc3)cc21	47*	51*	51*	3	-1	-9	32*	30*	49*
CC1CN(C(=O)CCC(=O)N2CCN(c3cccc(C(F)(F)F)c3)CC2)c2ccccc2O1 (stereo not drawn)	6	32	21	1	5	5	nt	nt	nt
O=C(/C=C/c1ccccc1O)c1ccco1	44*	52*	40	-9	29	20	35*	nt	50*
COc1ccc(-c2noc(N3CCCC(C(=O)Nc4ccc(C(C)=O)cc4)C3)n2)cc1 (stereo not drawn)	6	-7	-26	9	-19	-1	nt	nt	nt
CCOC(=O)C(=CNNc1cccc(Cl)c1)C(=O)OCC	41*	55*	27	-13	-5	18	53*	nt	72*
Cc1cccc(NC(=O)/C(C#N)=C/c2ccccc2Cl)n1	52*	71*	42*	1	-1	23	25	32*	62*
CCOC(=O)/C=C/C(=O)OCC(=O)Nc1ccc(Cl)cc1Cl	47*	54*	30	3	1	-1	46*	nt	73*
CS(=O)(=O)c1cccc(-c2nnc(NC(=O)CCS(=O)(=O)c3ccccc3)o2)c1	-26	-6	-7	1	-3	-12	nt	nt	nt
CCOC(=O)C1CCN(C(=O)c2c(C)oc3c2C(=O)c2ccccc2C3=O)CC1	48*	51*	33	15	-4	10	34*	nt	59*
CSCCC(NC(=O)COc1ccccc1)C(=O)N1CCOCC1 (stereo not drawn)	-5	-9	3	nt	nt	4	nt	nt	nt
COc1ccc(CC(=O)OCN2C(=O)c3ccccc3C2=O)cc1OC	5	9	-3	0	-8	-6	nt	nt	nt
CC(C)CNC(=S)NC(=O)c1csc([N+](=O)[O-])c1	42*	63*	37	11	-1	-12	32*	nt	64*
